Measured values: the supplement of paper PMC13380429

Test system: Vero E6 infected with SARS-CoV-2
Test: inhibition of SARS-CoV-2 cytopathic effect; higher = more antiviral protection, active = above 15
Details: 48 h

Measured: inhibition of SARS-CoV-2 cytopathic effect

CCOc1cc(OCC)c(C(=O)CCC(=O)O)cc1OCC [trepibutone]
inactive: 1 nM -2.61% | 8.33 nM 0.72% | 100 nM -0.04% | 833.33 nM -0.1% | 10000 nM 0.69%

O=C1[C@H](CC[C@H](O)c2ccc(F)cc2)[C@@H](c2ccc(O)cc2)N1c1ccc(F)cc1 [ezetimibe]
inactive: 1 nM 0.31% | 8.33 nM 0.64% | 100 nM -0.99% | 833.33 nM 2.19% | 10000 nM 5.44%

CCN(CC)CCOC(=O)C(Cc1cccc2ccccc12)CC1CCCO1 (mixture of isomers) [naftidrofuryl]
inactive: 1 nM 0.67% | 8.33 nM -0.29% | 100 nM 2.4% | 833.33 nM 1.45% | 10000 nM -1.13%

COCc1nnc(N2CC(Oc3ccc(F)cc3Cl)C2)n1-c1ccc(OC)nc1
inactive: 1 nM -1.23% | 8.33 nM -3.96% | 100 nM -0.12% | 833.33 nM -1.42% | 10000 nM -1.43%

O=C(OCCO)c1ccccc1O [2-hydroxyethyl-salicylate]
inactive: 1 nM 0.19% | 8.33 nM 1.56% | 100 nM -0.09% | 833.33 nM 0.15% | 10000 nM -2.92%

c1ccc2sc(SN3CCOCC3)nc2c1 [N-oxydiethylenebenzothiazole-2-sulfenamide]
inactive: 1 nM -2.53% | 8.33 nM -1.68% | 100 nM -1.37% | 833.33 nM 0.03% | 10000 nM -1.24%

CCOC(=O)Nc1ccc2c(c1)N(C(=O)CN(C)C)c1ccccc1CC2 [tiracizine]
inactive: 1 nM 3.29% | 8.33 nM -0.87% | 100 nM -0.27% | 833.33 nM 1.89% | 10000 nM 0.68%
